# Data taken from PubChem BioAssay.
# Values joined by “and” are separate entries in the source; they are usually repeats but may differ in a detail not shown here. Identical values can stand only once. A number with no mark means an inactive call. Active and inactive are the calls of the source.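 Rule for the calls: active = inhibition at or above 50% relative to wild type and mutant plate controls; inactive = inhibition below 50%.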 Peptide text beside a SMILES is read from it. * marks the point of attachment. Cbz = O=C(OCc1ccccc1)*
# Assay: inhibitors of Chlamydomonas gravitaxis, primary screen, whole organism, Chlamydomonas reinhardtii, WT vs cilia-less mutant, absorbance, 96-well (AID 463189);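 note: 0% = wild type cc124 cells in DMSO and 100% = ciliumless bld1 mutant cells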
# Conditions: OD600 absorbance, 2 days, at 10 µM, stronger effect = higher value
row,Structure (SMILES),inhibition
1,CC(C)(Sc1ccc(CCN(CCCCC2CCCCC2)C(=O)NC2CCCCC2)cc1)C(=O)O,-0.647%
2,CC(=O)SCC[N+](C)(C)C,-2.92%
3,CC1=C(/C=C/C(C)=C/C=C/C(C)=C\C(=O)O)C(C)(C)CCC1,-3.51%
4,O=C(CCCN1CCC(O)(c2cccc(C(F)(F)F)c2)CC1)c1ccc(F)cc1,40.6%
5,CC(N)C1CCC(C(=O)Nc2ccncc2)CC1 (centres undefined),3.82%
6,O=C1NC(O)=NC1(c1ccccc1)c1ccccc1,-1.32%
7,O=C(Nc1ccc([N+](=O)[O-])cc1Cl)c1cc(Cl)ccc1O,43.4%
8,CC(CN(C)C)CN1c2ccccc2CCc2ccccc21 (centres undefined),1.33%
9,O=c1[nH]c2cc(Cl)c(Cl)cc2[nH]c1=O,5.88%
10,O=C(O)CCC(C(=O)O)N1C(=O)c2ccccc2C1=O (centres undefined),0.124%
11,O=C1c2c(O)ccc(O)c2C(=O)c2c(NCCNCCO)ccc(NCCNCCO)c21,28.8%
12,Cc1cccc(C2CN(C)CCc3c2cc(O)c(O)c3Cl)c1 (centres undefined),3.56%
13,O=C(O)c1cc2cc(Cc3cccnc3)ccc2o1,-4.17%
14,O=C(O)/C(=C/c1c(C(=O)O)[nH]c2cc(Cl)cc(Cl)c12)c1ccccc1,-3.38%
15,OC[C@H]1O[C@@H](n2cnc3c(NC4CCCCC4)ncnc32)[C@H](O)[C@@H]1O,4.21%
16,O=C1NC(c2cccc([N+](=O)[O-])c2)=CCN1c1ccccc1O,-0.979%
17,NC(=O)C1=CN(C2OC(COP(=O)(O)OP(=O)(O)OC[C@H]3O[C@@H](n4cnc5c(N)ncnc54)C(OP(=O)(O)O)[C@H]3O)C(O)C2O)C=CC1 (some centres undefined),-0.493%
18,NC(N)=NC(N)=Nc1cccc(Cl)c1,4.09%
19,Oc1ccc(-c2nc(-c3ccc(F)cc3)c(-c3ccncc3)[nH]2)cc1,7.36%
20,C/C=C1\C(=O)CC2C3CCC4=CC(=O)CC[C@]4(C)C3CC[C@]12C (some centres undefined),0.131%

row,Structure (SMILES),inhibition
1,CCCOc1ccccc1-c1nc2n[nH]nc2c(=O)[nH]1,-8.54%
2,CC(C)[C@H](NC(=O)OCc1ccccc1)C(=O)N[C@H](C=O)Cc1ccccc1 (Cbz-Val-Phe-aldehyde),6.09%
3,CC(C)Cc1ccc([C@H](C)C(=O)O)cc1,8.1%
4,Cc1cc(N)c2ccccc2[n+]1CCCCCCCCCC[n+]1c(C)cc(N)c2ccccc21,147% (active)
5,CNCCNS(=O)(=O)c1cccc2cnccc12,5.09%
6,CN(C)C(=O)/N=N/C(=O)N(C)C,-5.45%
7,CC1=C(CC(=O)O)c2cc(F)ccc2/C1=C\c1ccc(S(C)(=O)=O)cc1,2.22%
8,CC(C)NC[C@H](O)COc1cccc2[nH]ccc12,-3.11% and 2.85%
9,COc1cc2c(cc1OC)-c1cc(=Nc3c(C)cc(C)cc3C)n(C)c(=O)n1CC2,10.5%
10,N#Cc1c(-c2ccccc2)no[n+]1[O-],-3.89%
11,CSc1ccc2c(c1)C(N1CCN(C)CC1)Cc1ccccc1S2 (centres undefined),0.427%
12,NC1(C(=O)O)CCc2cc(C(=O)O)ccc21 (centres undefined),4.42%
13,O=C(O)/C=C/c1cnc[nH]1,1.11%
14,NCCCCN=C(N)N,5.23%
15,C[C@]12C=CC(=O)C=C1CC[C@@H]1C2=CC[C@]2(C)[C@@H](C(=O)CN3CCN(c4cc(N5CCCC5)nc(N5CCCC5)n4)CC3)CC[C@@H]12,3%
16,NC(=NCc1ccc(Cl)c(Cl)c1)NC(=O)c1nc(Cl)c(N)nc1N,7.67%
17,C[C@H](O)C(=O)C1=Nc2c(nc(N)[nH]c2=O)NC1,7.45%
18,CC(=O)c1ccc(S(=O)(=O)NC(=O)NC2CCCCC2)cc1,-5.49%
19,COc1ccccc1CNCCCCCCNCCCCCCCCNCCCCCCNCc1ccccc1OC,126% (active)
